Assay results published in ChEMBL document CHEMBL4513216, “Probing the Open Global Health Chemical Diversity Library for Multistage-Active Starting Points for Next-Generation Antimalarials” (ACS Infect Dis, 2020).
In all, about 65,000 compounds went through this assay and about 2,100 (3.2%) showed an effect of 50% or more. The median lay at about -52%. This is one part of a sample in which strong results are shown more often than they occur.

These compounds were tested on Plasmodium falciparum (assay: Screen against P. falciparum Asexual Blood Stage (ABS), at 5uM). Details: tested at 5 uM.
Assay type: functional, Dd2

| Compound | INHIBITION |
| --- | --- |
| CCc1ccccc1Nc1noc2c1CN(C(=O)CCOC)CC2 | 85.1% |
| Cc1nc(C2(NCc3cccc(F)c3F)CCCCC2)no1 | -42.2% |
| Cc1noc(CN2CC=C(c3cnn(C4CCS(=O)(=O)C4)c3)CC2)n1 (centres undefined) | -15.1% |
| Cc1cc(CN2C[C@@H]3COC[C@H](C(=O)N4CCCCO4)[C@@H]3C2)no1 | -158% |
| Cc1nc(CO[C@@H]2CC[C@H]3[C@H]2OCCN3Cc2cccnc2)cs1 | -22.1% |
| CN(C)C(=O)CN1CCCC2(CCN(c3ccc(C#N)cn3)C2)C1 (centres undefined) | -51.1% |
| c1ccc(CO[C@@H]2CN(Cc3nccs3)[C@@H]3COC[C@@H]32)nc1 | -84.8% |
| c1ccc(CO[C@@H]2CC[C@H]3[C@H]2OCCN3Cc2ccsc2)nc1 | -80.3% |
| c1cnc(N2CCOC3(COCCN(Cc4cc[nH]n4)C3)C2)nc1 (centres undefined) | -27.9% |
| CN(Cc1nccs1)c1nc(-c2ccccn2)nc2c1CCNCC2 | 83.7% |
| Cc1c(-c2ccccc2)nc2c(c(C)c(C)n2CCN(C)C)c1N | 80.1% |
| COc1cccc(CNC(CN2CCN(C)CC2)c2ccccc2)c1 (centres undefined) | 82% |
| CCN1CCN(c2ccc(F)cc2C(C)NCc2cscn2)CC1 (centres undefined) | 81.1% |
| CC(C)C(CNCc1cccc2c1OCO2)N1CCOCC1 (centres undefined) | 76% |
| Cc1cnn(CCNCc2csc(-c3ccsc3)n2)c1 | 72.3% |
| Cc1sc2nc(CCN)nc(N(CCN(C)C)CC3CCCO3)c2c1C (centres undefined) | 70.2% |
| Cc1noc(C)c1CN1CC[C@H]2[C@H]1CCN2CC1CCOCC1 | -92% |
| CN1Cc2ccccc2NC(=O)C12CCNC2 (centres undefined) | -33.4% |
| CSc1ccc(-c2nc(CN3CCC(CN)C3)c(C)o2)cc1 (centres undefined) | 83.05% |
| O=C1CO[C@@H]2CN(Cc3cccnc3)C[C@H]2N1Cc1ccncc1 | -6.5% |
| O=C(NCC1CC1)[C@H]1C[C@@H]2[C@@H](C1)OCCN2Cc1cccnc1 | -29.4% |
| c1cc(CN2CCOC3(CCCC3)C2)no1 | -101% |

| Compound | INHIBITION |
| --- | --- |
| CN1CCN2C(=O)N(C3CCOCC3)C[C@H]2C1 | -99.7% |
| CN(C)C[C@H]1C[C@@H]2CN(Cc3ccoc3)C[C@@H]2O1 | 20.7% |
| Cn1ccnc1CN1CC2(CCN(Cc3ccncc3)C2)C1 | -45.8% |
| CS(=O)(=O)Cc1nc(CN2CC=C(c3ccccc3)CC2)cs1 | -50.8% |
| CC(=O)C1(c2ccccc2)CCN(C(=O)CC2CNCCO2)CC1 (centres undefined) | -44.7% |
| CCN1C[C@@H]2[C@@H](OC)CCN(C(=O)Cc3ccsc3)[C@@H]2C1 | 60% |
| Fc1cccc(C(NCc2ncc[nH]2)c2ccccn2)c1 (centres undefined) | 91.8% |
| Cc1ncsc1CN1C[C@@H](OCc2ccncc2)[C@H]2OCCC[C@H]21 | -190% |
| Cc1nc(CN2CCCC(CCc3ccccc3C(F)(F)F)C2)no1 (centres undefined) | 45.9% |
| CC(C)CCC(=O)N1CCC2(CC1)OCCO2 | -8.85% |
| CN(Cc1cc2cc(F)ccc2[nH]1)c1cc(C2CCCNC2)ncn1 (centres undefined) | 84.2% |
| CCc1nc(CN2CCCN(C(=O)Cc3cccs3)CC2)cs1 | 3.65% |
| CN(Cc1cncnc1)[C@H]1CN(Cc2ccco2)[C@@H]2CCCO[C@@H]21 | -96.6% |
| Cc1ccc2c(n1)N(CC1CC1)CCN(S(=O)(=O)C1CC1)C2 | -28.5% |
| O=C(N[C@H]1COC[C@@H]1N1CCCC1)c1csc(-c2cccs2)n1 | 50.8% |
| CCN1CCN(C(=O)c2cn(Cc3ccccc3)c3ncccc23)CC1 | 20.5% |
| C/C(=C\c1ccco1)CN(C)C(C)Cc1ccccn1 (centres undefined) | -54.2% |
| CC(C)(C)c1n[nH]c(C2CN(CC3CCC3)CCO2)n1 (centres undefined) | -108% |
| CCC(CC)CN1CCC2(CCCN(c3ncccn3)C2)C1 (centres undefined) | 62.6% |
| O=C(Cc1ccccc1)N1C[C@@H]2OCCN(CC3CCCO3)[C@@H]2C1 (some centres undefined) | -34.5% |
| Cc1cccc(CN2C[C@@H]3CN(Cc4ccoc4)CCO[C@@H]3C2)n1 | -60.3% |
| CCOC(=O)N1CC2(CCNCC2)c2cc(Cl)ccc21 | 78% |

| Compound | INHIBITION |
| --- | --- |
| O=C1[C@H]2CN(Cc3ccncc3)C[C@H]2CN1c1cncnc1 | -49.7% |
| COc1cccc(CC(C)NC(=O)NCc2ccn(C)c2)c1 (centres undefined) | -91.8% |
| Cc1n[nH]c2c1C(c1ccc3c(c1)OCCO3)SCC(=O)N2 (centres undefined) | 8.75% |
| COCCN1CCC2(COCc3cnc(N4CCOCC4)nc32)C1 (centres undefined) | -18.1% |
| COc1c(C2SCC(=O)Nc3[nH]ncc32)cc2c(c1OC)OCO2 (centres undefined) | -32.3% |
| O=C1Nc2ccccc2C12CCN(Cc1ccccn1)CC2 | -45.4% |
| CCC(O)Cn1cc(C2=CCN(Cc3cc(O)nc(C)n3)CC2)cn1 (centres undefined) | -24.6% |
| Cc1n[nH]c2c1C(c1ccsc1)SCC(=O)N2 (centres undefined) | -110% |
| CS(=O)(=O)CCCNCc1c(Cl)cccc1N1CCCC1 | 72% |
| Cc1cnc(C(=O)N2C[C@H]3CN(Cc4cccnc4)C[C@H]3C2)cn1 | -8.02% |
| Clc1cccc(C(NCc2ncc[nH]2)c2ccccn2)c1 (centres undefined) | 86.9% |
| Cc1ccc(CC(=O)N2CCN(C(C)c3ccccc3F)CC2)cn1 (centres undefined) | -146% |
| CN(C)C(=O)C1OC2(CCNCC2)c2ccccc21 (centres undefined) | -73% |
| CC(=O)NC[C@H]1C[C@@H]2CCN1C[C@@H]2c1cc(-c2cccs2)nn1C | -50.5% |
| COCCCNc1c(C#N)c2c(c3nncn13)CN(C)CC2 | -104% |
| Cc1noc(C)c1CN1CCO[C@H]2CN(Cc3nccn3C)C[C@H]21 | -35.4% |
| Cc1nc(N)nc(C)c1CC(=O)N1CCCN(CC2CC2)C(C(C)C)C1 (centres undefined) | -198% |
| CC(C)CC(=O)N1CCC2(CC1)OCCO2 | -80.4% |
| O=C1CSC(c2ccc(O)cc2)c2c(n(C3CCOCC3)[nH]c2=O)N1 (centres undefined) | -92.3% |
| CC(N)Cc1ccccc1Sc1ccccc1 (centres undefined) | 78.3% |
